PubChem BioAssay (EPA / NIEHS)
Active and inactive are the calls of the source. Rule for the calls: active = hit-call score of the fitted dose curve at least 0.9, where 1 is the maximum; inactive = score below 0.9.

What follows are compounds tested on Protein phosphatase 2A (PPP2R4), PTPA (gene 5524) (assay: LTEA_HepaRG_PPP2R4: Life Technologies and Expression Analysis (LTEA) Assay for Protein phosphatase 2A (PPP2R4) using HepaRG (AID 2283522)). Conditions: mRNA level, 48 h; actives raise or lower the signal.
Method: LTEA_HepaRG is a cell based, multiplexed-readout assay that uses HepaRG, a human liver cell line, with measurements taken at 48 hours after chemical dosing on a 96-well plate.LTEA_HepaRG_PPP2R4 is one of 102 assay component(s) measured in the LTEA HepaRG cell culture assay. It is a marker of Cell proliferation, survival, death.Data from the assay component LTEA_HepaRG_PPP2R4 was analyzed into 1 endpoint. This assay endpoint, LTEA_HepaRG_PPP2R4, was analyzed with bidirectional fitting relative to DMSO as the negative control and baseline of activity. Using a type of inducible reporter, measures of mRNA induction for gain or loss-of-signal activity can be used to understand regulation of transcription factor activity. To generalize the intended target to other relatable targets, this assay endpoint is annotated to the phosphatase intended target family, where the subfamily is serine/threonine phosphatase.
A total of 1060 chemcials from the ToxCast library were tested in eight-point concentration-response experiments. Cell culture and cytotoxicity assays were conducted at Thermo Fisher Scientific's Custom Services facility (Madison, WI). A single lot of human HepaRG cells (Thermo Fisher Scientific, Frederick, MD) was used for the cell culture experiments. 96-well format collagen type I coated plates of human HepaRG cells were prepared using established methods. Briefly, cryopreserved HepaRG cells were thawed, plated at a density of approximately 100,000 cells/well in HepaRG Thaw, Plate, and General Purpose media (HPRG770, Thermo Fisher Scientific), and incubated for 48 hours. 0.5% DMSO was selected as vehicle control to balance the requisite need of DMSO in HepaRG cultures to maintain differentiation (for example, baseline metabolism, proportions of hepatocytes vs. cholangiocytes), while enabling further hepatic receptor pathway activation (for example, PXR and CAR) in response to chemical exposure. 48 hours after plating, the culture medium was replaced with HepaRG Serum-Free Incudtion Media. Cells were exposed to each test chemical in duplicate and maintained in CO2 incubators for another 48 hours. Chemical plates were thawed to room temperature and 200x concentrations of treatment groups were prepared. 8-point conentration-reponse curves were made with the highest exposure at 100 uM, followed by half-log dilutions, all in 0.5% DMSO. Each test plate contained variouse controls, induction positive controls (1mM phenobarbital), cytotoxicity positive controls ([…] aflatoxin B1), vehicle controls (0.5% DMSO), and total lysis controls (0.5% DMSO). Cell morphology images were taken using an Essen IncuCyte FLR automated microscope, with six 96-well plates imaged in about 24 minutes. Images were captured and exported and JPEG files. Spent culture media was transfered to black-well plates for the LDH assay, and remaining media was sorted at -80 C for later use. Cells were treated with RLT buffer and frozen until shipped for gene expression analysis. Total RNA was isolated from the cell suspension in 75 uL of Buffer RLT (Qiagen, Germantown, MD 20874) by Quintiles/Expression Analysis (Durham, NC) using a custom isolation procedure. Total RNA from each plate well was transferred to a preamplification plate. Fluidigm's 96.96 Dynamic ArrayTM (Fluidigm, Amsterdam, the Netherlands) technology was used for gene expression analyses by quantitative reverse transcription polymerase chain reaction (qRT-PCR, performed by Quintiles/Expression Analysis, Durham, NC)89. Standard TaqManTM Assays (Applied Biosystems/ThermoFisher Scientific, Foster City, CA) were used to assess the expression of 93 genes selected based on their selectivity and sensitivity to important hepatic receptors known to be modulated by environmental chemicals; importance in human hepatocyte functionality; and hepatotoxicity. […]

SMILES | outcome | AC50
COc1ccc2sc(C(=O)Nc3nnn[nH]3)c(OC(C)C)c2c1 | inactive | 
CCn1nc(Cc2ccccc2)cc1C1CCN(C[C@H]2C[C@H](N(C)[C@@H](C(=O)O)C(C)C)C[C@@H]2c2cccc(F)c2)CC1 | inactive | 
CC(C)CCCCCCOC(=O)c1ccc(C(=O)OCCCCCCC(C)C)c(C(=O)OCCCCCCC(C)C)c1 | inactive | 
COC(=O)CC(=O)OC | inactive | 
On1ccccc1=S | inactive | 
CC(C)(O)c1coc(S(=O)(=O)NC(=O)Nc2c3c(cc4c2CCC4)CCC3)c1 | inactive | 
O=C(O)c1cc(N=Nc2ccc(S(=O)(=O)Nc3ccccn3)cc2)ccc1O | inactive | 
CC1(C)C(=O)N(Br)C(=O)N1Br | inactive | 
C1N2CN3CN1CN(C2)C3 | inactive | 
Cc1ccc(S(=O)(=O)O)cc1C | inactive | 
CC(C)=CCC/C(C)=C\CO | inactive | 
COCCOc1cc2cc(C(=O)NC3CCN(C(C)C)CC3)n(CC(=O)Nc3ccc(Cl)cn3)c2cn1 | inactive | 
CNS(=O)(=O)c1cc(C(=O)N2CCC(CCN3C4CCC3CC(n3c(C)nc5ccccc53)C4)(c3cccc(F)c3)CC2)c(Cl)cc1F (stereo not given) | inactive | 
COc1cccc(-c2ccc(/C=C\CN3CCCCCC3)cc2Cl)c1 | inactive | 
CCOC(=O)CC(CC(=O)OCC)(OC(C)=O)C(=O)OCC | inactive | 
CCCCCCCCCCCCc1ccccc1 | inactive | 
Nc1nc2ncc(CNc3ccc(C(=O)N[C@@H](CCC(=O)O)C(=O)O)cc3)nc2c(=O)[nH]1 | inactive | 
CCC(C)(C)C(=O)O[C@H]1C[C@@H](C)C=C2C=C[C@H](C)[C@H](CC[C@@H]3C[C@@H](O)CC(=O)O3)[C@H]21 | inactive | 
O=C(CCCCCCCCc1cccnc1)N1CCC(C=C(c2ccccc2)c2ccccc2)CC1 |  | 11.7 µM (active)
C[C@](N)(Cc1ccc(O)c(O)c1)C(=O)O | inactive | 

SMILES | outcome | AC50
CCOc1cccc(-n2cc(C(=O)N3CCN(c4cc(C(=O)O)c5ccccc5c4)CC3)nc2-c2ccc(C)cc2)c1 |  | 86.4 µM (active)
O=C1CCCCCN1 | inactive | 
CNCc1ccc(NC(=O)c2c[nH]c3c2C(=O)CCC3)cc1 | inactive | 
COCCOCCOCCOC | inactive | 
CC(C)CC(C)(O)C#CC(C)(O)CC(C)C (stereo not given) | inactive | 
COc1ccc(/C=C/S(=O)(=O)NC(=O)c2ccc(C)cc2Cl)cc1 |  | 0.11 µM (active)
CCOCCOCCOCCO | inactive | 
CCCCCCc1ccc(O)cc1O | inactive | 
CC(=O)OCCC(C)C | inactive | 
CCNc1ccccc1 | inactive | 
CC(C)CCO | inactive | 
CCCC(=O)OCC | inactive | 
COc1ccc(-n2nc(C(F)F)cc2-c2ccc(S(C)=O)cc2)cc1 (stereo not given) | inactive | 
Cn1cnc([N+](=O)[O-])c1Sc1ncnc2nc[nH]c12 | inactive | 
CC[C@H]1OC(=O)[C@H](C)[C@@H](O[C@H]2C[C@@](C)(OC)[C@@H](O)[C@H](C)O2)[C@H](C)[C@@H](O[C@@H]2O[C@H](C)C[C@H](N(C)C)[C@H]2O)[C@](C)(O)C[C@@H](C)C(=O)[C@H](C)[C@@H](O)[C@]1(C)O | inactive | 
CC/C(=C\C(=N/O)C(N)=O)C(C)[N+](=O)[O-] (stereo not given) | inactive | 
Cc1[nH]cnc1C[C@H]1CCc2c(C)c3ccccc3n2C1=O |  | 73.1 µM (active)
CC[C@H]1CC[C@H](NCc2cc3c(cc2OC)[C@H]2C[C@H]2C(=O)N3C)[C@H](c2ccccc2)N1 | inactive | 
CC(O)CN(CCN(CC(C)O)CC(C)O)CC(C)O (stereo not given) |  | 12.5 µM (active)
CCCCCCCCCCCCCCCO | inactive | 
